Records with an inconclusive call do not appear. The source made the active and inactive calls. The calls were made as follows, unless noted: active = hit-call score of the fitted dose curve at least 0.9, where 1 is the maximum; inconclusive = response in the unintended direction; inactive = score below 0.9.
Columns and labels:
[1] = TOX21_p53_BLA_p2_viability: Viability Assessment in the Tox21 HCT-116 p53 Agonism Beta-lactamase Assay, Phase 2 (AID 2283591);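 also: actives lower the ATP signal meaning cytotoxicity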
In short: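 Cytotoxicity readout: CellTiter-Glo ATP luminescence, 30 min at room temperature, after the beta-lactamase read. Cells were HCT116 exposed 16 h at 37C to compounds pin-transferred at 217-fold dilution from DMSO stocks.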

[2] = target: Cellular tumor antigen p53 (Homo sapiens) (UniProt P04637); test: TOX21_p53_BLA_p2_ratio: Tox21 HCT-116 p53 Agonism Beta-lactamase Assay, Ratio, Phase 2 (AID 2283592)
Sequence of Cellular tumor antigen p53 (Homo sapiens) (P04637 whole entry, looked up): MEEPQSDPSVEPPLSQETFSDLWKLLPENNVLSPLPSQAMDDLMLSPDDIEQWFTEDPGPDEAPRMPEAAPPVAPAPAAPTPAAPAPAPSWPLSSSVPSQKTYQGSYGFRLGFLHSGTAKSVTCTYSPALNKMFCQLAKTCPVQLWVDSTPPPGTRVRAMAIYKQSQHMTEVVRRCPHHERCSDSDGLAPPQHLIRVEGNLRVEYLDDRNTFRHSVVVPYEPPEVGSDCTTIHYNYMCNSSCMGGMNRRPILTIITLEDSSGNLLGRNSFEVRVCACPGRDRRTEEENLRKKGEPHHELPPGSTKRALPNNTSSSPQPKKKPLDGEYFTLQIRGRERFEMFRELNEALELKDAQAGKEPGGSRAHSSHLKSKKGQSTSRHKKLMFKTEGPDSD
In short: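 An inducible beta-lactamase reporter in HCT116 cells signals p53 pathway activation. After 16 h chemical exposure at 37C, cells load CCF4-AM substrate for 2 h at room temperature; activity is the cleaved/uncleaved emission ratio relative to DMSO.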

[3] = TOX21_p53_BLA_p3_viability: Viability Assessment in the Tox21 HCT-116 p53 Agonism Beta-lactamase Assay, Phase 3 (AID 2283593);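 also: cells exposed to compound for 16 h before reading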
In short: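 Cellular ATP was quantified by CellTiter-Glo luminescence, read after 30 min at room temperature. Beforehand, HCT116 cells (4000/well) received compound 5 h post-seeding, 217-fold diluted from DMSO, then incubated 16 h at 37C.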

[4] = target: Cellular tumor antigen p53 (Homo sapiens) (UniProt P04637); test: TOX21_p53_BLA_p3_ratio: Tox21 HCT-116 p53 Agonism Beta-lactamase Assay, Ratio, Phase 3 (AID 2283596)
In short: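 HCT116 p53-bla cells (4000/well) given compound in DMSO (217-fold dilution) after 5 h, incubated 16 h at 37C. CCF4-AM substrate 2 h at room temperature; 460/530 nm emission ratio, gain fitted against DMSO.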

[5] = target: Cellular tumor antigen p53 (Homo sapiens) (UniProt P04637); test: TOX21_p53_BLA_p5_ratio: Tox21 HCT-116 p53 Agonism Beta-lactamase Assay, Ratio, Phase 5 (AID 2283599)
In short: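 Beta-lactamase reporter ratio (blue 460 nm over green 530 nm, 405 nm excitation) after 2 h CCF4-AM loading, in HCT-116 cells exposed 16 h at 37 C to compounds pinned at 217-fold dilution. Increases relative to DMSO baseline scored.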

[6] = target: Cellular tumor antigen p53 (Homo sapiens) (UniProt P04637); test: TOX21_p53_BLA_p4_ratio: Tox21 HCT-116 p53 Agonism Beta-lactamase Assay, Ratio, Phase 4 (AID 2283601)
In short: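 Signal is the blue/green (460nm/530nm) ratio of cleaved versus uncleaved CCF4-AM substrate, read after 2 h substrate loading. Cells were HCT116 carrying the p53-responsive beta-lactamase reporter, dosed 16 h at 37C, 5% CO2; CellTiter-Glo measured in parallel.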

[7] = TOX21_p53_BLA_p5_viability: Viability Assessment in the Tox21 HCT-116 p53 Agonism Beta-lactamase Assay, Phase 5 (AID 2283600)
In short: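 Counter-readout for cytotoxicity: ATP-dependent luminescence from CellTiter-Glo, read in the beta-lactamase wells after 30 min at RT, following a 16 h compound exposure at 37C.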

[8] = TOX21_p53_BLA_p4_viability: Viability Assessment in the Tox21 HCT-116 p53 Agonism Beta-lactamase Assay, Phase 4 (AID 2283597);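 also: hits lower the luminescence signal meaning cytotoxicity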
In short: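 Compound exposure of HCT116 cells lasts 16 h at 37C, 5% CO2, with DMSO stocks diluted 217-fold. Cellular ATP is then quantified by CellTiter-Glo luminescence after 30 min at room temperature.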

PGR (gene 5241) [9] = target: PGR (gene 5241) (UniProt P06401); test: TOX21_PR_BLA_Followup_Agonist_ratio: Tox21 HEK293 Progesterone Receptor (PR) Agonism Beta-lactamase Follow-Up Assay, Ratio (AID 2283933)
Sequence of PGR (gene 5241) (P06401 whole entry, looked up): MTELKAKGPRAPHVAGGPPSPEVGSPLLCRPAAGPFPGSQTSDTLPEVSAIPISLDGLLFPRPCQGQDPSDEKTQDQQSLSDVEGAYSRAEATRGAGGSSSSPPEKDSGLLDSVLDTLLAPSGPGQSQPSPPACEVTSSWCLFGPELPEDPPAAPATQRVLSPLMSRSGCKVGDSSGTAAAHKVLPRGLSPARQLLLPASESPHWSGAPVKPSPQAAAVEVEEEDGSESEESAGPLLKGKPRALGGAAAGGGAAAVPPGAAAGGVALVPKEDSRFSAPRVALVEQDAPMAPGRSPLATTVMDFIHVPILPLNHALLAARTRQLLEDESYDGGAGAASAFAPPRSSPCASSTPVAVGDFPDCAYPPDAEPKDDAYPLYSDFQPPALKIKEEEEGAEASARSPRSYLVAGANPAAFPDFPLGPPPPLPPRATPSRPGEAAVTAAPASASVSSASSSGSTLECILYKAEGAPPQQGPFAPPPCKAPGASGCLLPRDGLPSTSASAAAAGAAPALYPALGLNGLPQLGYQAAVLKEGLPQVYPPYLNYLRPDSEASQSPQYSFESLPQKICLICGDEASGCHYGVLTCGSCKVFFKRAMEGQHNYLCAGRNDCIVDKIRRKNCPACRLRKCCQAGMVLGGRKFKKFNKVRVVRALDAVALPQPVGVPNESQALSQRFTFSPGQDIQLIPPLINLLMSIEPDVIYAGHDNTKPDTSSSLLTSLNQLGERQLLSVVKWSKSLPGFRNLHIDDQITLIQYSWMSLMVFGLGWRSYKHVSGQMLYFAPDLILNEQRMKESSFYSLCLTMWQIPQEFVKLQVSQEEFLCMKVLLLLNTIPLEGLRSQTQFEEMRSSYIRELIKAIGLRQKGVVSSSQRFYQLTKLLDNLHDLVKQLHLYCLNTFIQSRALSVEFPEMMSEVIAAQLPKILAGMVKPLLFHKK
In short: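 HEK293T PR-UAS-bla, 2% CS-FBS; 6 hr preincubation, cpd/DMSO pinned, 16 hr 37C/5% CO2; LiveBLAzer B/G 2 hr RT; FRET ch2/ch1 ratio, agonist direction vs DMSO. Viability by CellTiter-Glo in same wells.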

PGR (gene 5241) [10] = target: PGR (gene 5241) (UniProt P06401); test: TOX21_PR_BLA_Followup_Antagonist_ratio: Tox21 HEK293 Progesterone Receptor (PR) Antagonism Beta-lactamase Follow-Up Assay, Ratio (AID 2283934)
In short: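 HEK293T PR-UAS-bla, 2% CS-FBS; 6 hr plating, then cpd + R5020 (1 nM final), 16 hr 37C/5% CO2. B/G FRET substrate 2 h RT. Ratio ch2/ch1 vs DMSO; CellTiter-Glo viability multiplexed, autofluorescence checked.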

[11] = TOX21_PR_BLA_Followup_Agonist_viability: Viability Assessment in the Tox21 HEK293 Progesterone Receptor (PR) Agonism Beta-lactamase Follow-Up Assay (AID 2283935);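 also: signal loss means lower viability so actives are cytotoxic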
In short: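 HEK293T PR-UAS-bla, 3,000 cells/well, 2% CS-FBS; 6 hr pre-incubation; cpd in DMSO, 16 hr 37C; LiveBLAzer 2 hr RT, then CellTiter-Glo 30 min RT, luminescence. Decrease = lost viability.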

[12] = TOX21_PR_BLA_Followup_Antagonist_viability: Viability Assessment in the Tox21 HEK293 Progesterone Receptor (PR) Antagonism Beta-lactamase Follow-Up Assay (AID 2283936);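 also: hits lower the luminescence signal meaning cytotoxicity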
In short: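 PR-UAS-bla HEK293T cells (3,000/well, 2% charcoal-stripped FBS) given compound plus R5020 agonist, 16 h at 37C. CellTiter-Glo added after bla read, 30 min at room temperature; luminescence loss indicates cytotoxicity.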

PGR (gene 5241) [13] = target: PGR (gene 5241) (UniProt P06401); test: TOX21_PR_LUC_Followup_Agonist: Tox21 HEK293 Progesterone Receptor (PR) Agonism Luciferase Follow-Up Assay (AID 2283937; active = hit-call score of the fitted dose curve at least 0.9, where 1 is the maximum; inactive = score below 0.9)
In short: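 Cells: HEK293-PR-A-luc, 3,000/well, 10% charcoal-stripped FBS assay medium. Compound added after 5 h; 16 h, 37C, 0% CO2. ONE-Glo luciferase, luminescence. Positive fit vs DMSO.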

PGR (gene 5241) [14] = target: PGR (gene 5241) (UniProt P06401); test: TOX21_PR_LUC_Followup_Antagonist: Tox21 HEK293 Progesterone Receptor (PR) Antagonism Luciferase Follow-Up Assay (AID 2283938);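 also: curve fitted upward as signal gain over DMSO baseline despite antagonist label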
In short: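 A follow-up to the PR bla screen using HEK293-PR-A-luc cells, multiplexed with cell viability to flag cytotoxicity. Reporter luminescence after 16 h compound exposure was analysed relative to DMSO.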

[15] = TOX21_PR_LUC_Followup_Antagonist_viability: Viability Assessment in the Tox21 HEK293 Progesterone Receptor (PR) Antagonism Luciferase Follow-Up Assay (AID 2283940)
In short: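 Multiplexed viability counter-screen: after 5 days in charcoal-stripped-FBS medium, HEK293-PR-A-luc cells are plated, pinned with DMSO-dissolved compounds for 16 h at 37C, and ATP content is quantified luminescently via CellTiter-Glo.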

[16] = TOX21_PR_LUC_Followup_Agonist_viability: Viability Assessment in the Tox21 HEK293 Progesterone Receptor (PR) Agonism Luciferase Follow-Up Assay (AID 2283941);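 also: loss of signal means cytotoxicity so actives lower viability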
In short: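 Cells were kept 5 days in charcoal-stripped serum medium before plating HEK293-PR-A-luc at 3,000 cells/well. After 5 h they received DMSO-dissolved compound and incubated 16 h at 37C. Viability was taken from CellTiter-Glo ATP luminescence.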

[17] = CCTE_Harrill_HTTr_Apoptosis_MCF7: CCTE's 6-hour Apoptosis Assessment for the High-Throughput Transcriptomics (HTTr) Platform, in MCF-7 cells cultured in DMEM + 10% fetal bovine serum, Harrill Lab (AID 2284011; active = hit-call score of the fitted dose curve at least 0.9, where 1 is the maximum; inactive = score below 0.9)
In short: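 Cells are dosed with test chemicals at eight concentrations and imaged 6 hours later for caspase-3/7 activity using a green fluorogenic detection reagent. Activity is fitted in both directions against DMSO controls.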

Measured: AC50

C[C@@H]1CN(C2CCC(C#N)(c3ccc(F)cc3)CC2)CC[C@]1(C(=O)O)c1ccccc1 (stereo partly specified)
inactive: [1] | [2] | [3] | [4] | [5] | [6]

CC(C)[N+](C)(CCC(C(N)=O)(c1ccccc1)c1ccccc1)C(C)C
inactive: [1] | [2] | [3] | [4] | [5] | [7]

COc1ccc(CN2CCNCC2)c(OC)c1OC
inactive: [1] | [2] | [3] | [4] | [8] | [6]

CC(=O)O[C@H]1CC[C@@]2(C)C(=CC[C@@H]3[C@@H]2CC[C@]2(C)C(=O)CC[C@@H]32)C1
not listed: [5] | [17]
inactive: all other assays above

C=CCC1(C(C)CCC)C(=O)N=C(S)NC1=O (stereo unspecified)
inactive: [1] | [2] | [3] | [4] | [5] | [6]

C[C@]12CC[C@@H]3c4ccc(OC(=O)N(CCCl)CCCl)cc4CC[C@H]3[C@@H]1CC[C@@H]2O
active: [2] 24.6 µM | [4] 29 µM | [5] 25.2 µM | [6] 31.9 µM
inactive: [1] | [3]

Oc1ccc(C2(c3ccc(O)cc3)CCCCC2)cc1
active: [1] 72.1 µM | [2] 83.2 µM | [3] 44.1 µM | [4] 83.7 µM | [8] 46.3 µM | [7] 74 µM
inactive: [17]

C=CCc1cc(OC)c2c(c1)OCO2
inactive: [1] | [2] | [3] | [4] | [5] | [6]

NC(=O)CN1CCCC1=O
inactive: [1] | [2] | [3] | [4] | [5] | [6]

OCCSCSCCO
inactive: [1] | [2] | [3] | [4] | [5] | [7] | [6]

CCCCCCCCCCCCCC[P+](CCCCCC)(CCCCCC)CCCCCC (tested in a mixture with another compound)
inactive: [6]
active: [1] 11.7 µM | [2] 21.4 µM | [3] 24.1 µM | [4] 33.5 µM | [5] 46.8 µM | [7] 15.2 µM

O=c1[nH]oc2c1CCNC2
inactive: [1] | [2] | [3] | [4] | [5] | [6]

O=C(NC(=O)c1ccccc1Cl)Nc1ccc(OC(F)(F)F)cc1
inactive: [1] | [2] | [3] | [4] | [5] | [7] | [6]

— PubChem BioAssay (EPA / NIEHS)
